This note sets out measurements from the supplement of paper PMC10646978.

± gives the standard deviation.

What all share (details): modulator concentration 10 µM
The test system of test [1] is RAW-Dual (murine macrophage reporter line). Kind of test: NF-kB reporter (SEAP) activity fold change vs agonist alone; higher = enhanced NF-kB activity. Put shortly:
(§1)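 RAW-Dual murine macrophage reporter cells were seeded at 50 000 per well in 384-well plates and pre-incubated 1 hour at 37 °C with compound pin-transferred to 10 μM final. After 1 hour, a PRR agonist was added and cells incubated overnight. Supernatant NF-κB (SEAP, QUANTI-Blue, 620 nm absorbance) and IRF (Lucia luciferase, QUANTI-Luc, luminescence) signals were divided by the mean agonist-only control on the same plate to give fold change. Two replicate plates were averaged, with errors by propagation.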

For test [2] the test system is unchanged. Kind of test: IRF reporter (Lucia luciferase) activity fold change vs agonist alone; higher = enhanced IRF activity. An outline of the steps: as §1
Test [3] has the same test system. Kind of test: viability score (confluency relative to resting cells, overnight) (fraction); higher = more viable, active = viable (0.7 or more). Put shortly:
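RAW-Dual macrophages in 384-well plates were exposed overnight to compound at 10 μM final. Confluency was imaged with IncuCyte, and two confluency masks were generated with IncuCyte software over all imaged wells. The viability score is confluency expressed relative to resting cells. Compounds were called viable if both masks exceeded 70% of resting cells.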

[4] abbreviates: agonist: CpG ODN 1826 0.5 ug/mL.

As for `COC(=O)C1=C(C)NC(C)=C(C(=O)OC(C)(C)CN(C)CCC(c2ccccc2)c2ccccc2)C1c1cccc([N+](=O)[O-])c1.Cl` (stereo unspecified), the NF-kB reporter in test [1] (setting [4]) came to 0.167 ± 0.023; in test [1] (agonist: LPS 0.1 ug/mL), 0.807 ± 0.17; in test [1] (agonist: MPLA […]), 1.98 ± 1. In addition, the results for the IRF reporter in test [2] (agonist: 3'3'-cGAMP 10 ug/mL), in test [2] (agonist: LPS 0.1 ug/mL) and in test [2] (agonist: MPLA […]) were 0.132 ± 0.0065, 1.69 ± 0.37 and 2.85 ± 0.23, respectively. In addition, in test [3], the viability score is 0.96 (active).

On to `O=C(NC(=S)NNc1ccccc1)c1cc2ccccc2oc1=O`, for which the NF-kB reporter was 1.08 ± 0.23 in test [1] (setting [4]), 1.16 ± 0.15 in test [1] (agonist: LPS 0.1 ug/mL) and 1.03 ± 0.11 in test [1] (agonist: MPLA […]). For the same molecule, the IRF reporter is 0.861 ± 0.022 in test [2] (agonist: 3'3'-cGAMP 10 ug/mL), 1.23 ± 0.16 in test [2] (agonist: LPS 0.1 ug/mL) and 1.12 ± 0.2 in test [2] (agonist: MPLA […]). The viability score in test [3] is 0.999 (active).

Consider `O=C(C(Cl)Cl)N1CCN(Cc2ccccc2)CC1`, for which the values for the NF-kB reporter in test [1] (setting [4]), in test [1] (agonist: LPS 0.1 ug/mL) and in test [1] (agonist: MPLA […]) were 0.881 ± 0.068, 0.67 ± 0.077 and 0.709 ± 0.072, respectively. The figures for the IRF reporter in test [2] (agonist: 3'3'-cGAMP 10 ug/mL), in test [2] (agonist: LPS 0.1 ug/mL) and in test [2] (agonist: MPLA […]) were 0.712 ± 0.032, 1.25 ± 0.18 and 1.28 ± 0.24, respectively. Besides, the viability score in test [3] is 1.01 (active).

As to `COc1cc(-c2nnc(SCc3ccc([N+](=O)[O-])cc3)n2-c2ccccc2)cc(OC)c1OC`, the NF-kB reporter in test [1] (setting [4]) was 0.986 ± 0.095; in test [1] (agonist: LPS 0.1 ug/mL), 0.942 ± 0.053; in test [1] (agonist: MPLA […]), 0.994 ± 0.074. The IRF reporter in test [2] (agonist: 3'3'-cGAMP 10 ug/mL) was 1.07 ± 0.067; in test [2] (agonist: LPS 0.1 ug/mL), 1.37 ± 0.2; in test [2] (agonist: MPLA […]), 0.969 ± 0.06. Besides, the viability score in test [3] is 1.01 (active).

With `COC1CCN(C2CN(C(=O)CCn3cnc4ccccc4c3=O)C2)CC1`, the values for the NF-kB reporter in test [1] (setting [4]), in test [1] (agonist: LPS 0.1 ug/mL) and in test [1] (agonist: MPLA […]) were 1.05 ± 0.052, 1.08 ± 0.092 and 0.882 ± 0.044, respectively. Moreover, the results for the IRF reporter in test [2] (agonist: 3'3'-cGAMP 10 ug/mL), in test [2] (agonist: LPS 0.1 ug/mL) and in test [2] (agonist: MPLA […]) were 1.01 ± 0.052, 1.27 ± 0.076 and 1.13 ± 0.24, respectively. In addition, in test [3], the viability score was 0.994 (active).

Consider `Cc1cnc(Nc2ccc(OCCN3CCCC3)cc2)nc1Nc1cccc(S(=O)(=O)NC(C)(C)C)c1`, for which the values for the NF-kB reporter in test [1] (setting [4]), in test [1] (agonist: LPS 0.1 ug/mL) and in test [1] (agonist: MPLA […]) were 0.769 ± 0.17, 1.81 ± 0.14 and 2.74 ± 0.12, respectively. The results for the IRF reporter in test [2] (agonist: 3'3'-cGAMP 10 ug/mL), in test [2] (agonist: LPS 0.1 ug/mL) and in test [2] (agonist: MPLA […]) were 0.0927 ± 0.014, 0.0391 ± 0.0087 and 0.064 ± 0.028, respectively. The viability score in test [3] is 0.0864 (inactive).

Consider `CCNC(=O)c1ccc(CN2CCc3ccccc3C2)cc1`, for which the NF-kB reporter was found to be 1.12 ± 0.09 in test [1] (setting [4]), 1.13 ± 0.074 in test [1] (agonist: LPS 0.1 ug/mL) and 0.958 ± 0.059 in test [1] (agonist: MPLA […]). Moreover, the values for the IRF reporter in test [2] (agonist: 3'3'-cGAMP 10 ug/mL), in test [2] (agonist: LPS 0.1 ug/mL) and in test [2] (agonist: MPLA […]) were 0.905 ± 0.039, 1.37 ± 0.29 and 1.04 ± 0.075, respectively. In addition, the viability score in test [3] was 1.01 (active).

With `O=C(NCC(O)Cn1ccccc1=O)c1ccc(Cl)s1` (stereo unspecified), the figures for the NF-kB reporter in test [1] (setting [4]), in test [1] (agonist: LPS 0.1 ug/mL) and in test [1] (agonist: MPLA […]) were 0.94 ± 0.1, 0.869 ± 0.087 and 1.01 ± 0.087, respectively. The IRF reporter amounted to 1.02 ± 0.047 in test [2] (agonist: 3'3'-cGAMP 10 ug/mL), 1.41 ± 0.09 in test [2] (agonist: LPS 0.1 ug/mL) and 1.46 ± 0.12 in test [2] (agonist: MPLA […]). Moreover, in test [3], the viability score was 1 (active).

With `Cc1ccc(C=CC(=O)O)cc1S(=O)(=O)NCCO`, the results for the NF-kB reporter in test [1] (setting [4]), in test [1] (agonist: LPS 0.1 ug/mL) and in test [1] (agonist: MPLA […]) were 1.04 ± 0.2, 0.884 ± 0.075 and 1.05 ± 0.095, respectively. For the same molecule, the IRF reporter in test [2] (agonist: 3'3'-cGAMP 10 ug/mL) amounted to 0.988 ± 0.077; in test [2] (agonist: LPS 0.1 ug/mL), 1.16 ± 0.2; in test [2] (agonist: MPLA […]), 0.979 ± 0.32. Further, the viability score in test [3] was 0.984 (active).

With `CCOC(=O)Nc1nc(C)c(C(C)=O)s1`, the NF-kB reporter in test [1] (setting [4]) was 0.763 ± 0.059; in test [1] (agonist: LPS 0.1 ug/mL), 0.872 ± 0.046; in test [1] (agonist: MPLA […]), 1.12 ± 0.098. The IRF reporter came to 0.996 ± 0.058 in test [2] (agonist: 3'3'-cGAMP 10 ug/mL), 1.35 ± 0.081 in test [2] (agonist: LPS 0.1 ug/mL) and 1.44 ± 0.14 in test [2] (agonist: MPLA […]). Also, the viability score in test [3] is 1.02 (active).

On to `CN1CCN(CCC=C2c3ccccc3Sc3ccc(S(=O)(=O)N(C)C)cc32)CC1`, for which the NF-kB reporter in test [1] (setting [4]) amounted to 0.935 ± 0.071; in test [1] (agonist: LPS 0.1 ug/mL) it was 1.04 ± 0.12; in test [1] (agonist: MPLA […]), 1.01 ± 0.051. Further, the IRF reporter in test [2] (agonist: 3'3'-cGAMP 10 ug/mL) stood at 0.856 ± 0.057; in test [2] (agonist: LPS 0.1 ug/mL), 0.978 ± 0.078; in test [2] (agonist: MPLA […]) it was 0.872 ± 0.076. In test [3], the viability score was 0.991 (active).

Regarding `Cc1nonc1OC(C)CNc1ccc([N+](=O)[O-])cc1` (stereo unspecified), the NF-kB reporter in test [1] (setting [4]) was 0.989 ± 0.078; in test [1] (agonist: LPS 0.1 ug/mL), 1.01 ± 0.083; in test [1] (agonist: MPLA […]) it was 1.14 ± 0.089. Further, the IRF reporter in test [2] (agonist: 3'3'-cGAMP 10 ug/mL) turned out to be 0.84 ± 0.11; in test [2] (agonist: LPS 0.1 ug/mL), 0.995 ± 0.1; in test [2] (agonist: MPLA […]) it was 0.843 ± 0.15. The viability score in test [3] was 0.998 (active).

Regarding `CCS(=O)(=O)N1CCC2(CC1)NC(=O)N(CCOc1ccccc1)C2=O`, the NF-kB reporter in test [1] (setting [4]) was 0.871 ± 0.041; in test [1] (agonist: LPS 0.1 ug/mL), 1.05 ± 0.11; in test [1] (agonist: MPLA […]), 1.09 ± 0.078. The IRF reporter in test [2] (agonist: 3'3'-cGAMP 10 ug/mL) is 0.996 ± 0.047; in test [2] (agonist: LPS 0.1 ug/mL), 1.43 ± 0.25; in test [2] (agonist: MPLA […]) it was 1.58 ± 0.61. For the same molecule, in test [3], the viability score is 0.989 (active).
